In PubChem BioAssay (Tox21):
Inconclusive results are not listed. Activity calls are given as the source filed them. Calls follow the shape of the dose curve; as a rule, active = well fitted activation curve with a large enough effect in the repeat runs; inconclusive = weak or mixed curves; inactive = flat fitted curve, though single readings scatter.

Test: A CellTox Green Cytotoxicity Assay to monitor cytotoxicity in HepG2 cells - 32 hour (AID 1224883); also: nearly all actives have a fitted effect of over 50% in size
Conditions: CellTox Green fluorescence; series mostly up to 76.8 µM; cytotoxicity increase: at the top concentration
Text: National Center for Advancing Translational Sciences [NCATS]
NIH Chemical Genomics Center [NCGC]
U.S. Environmental Protection Agency [EPA]
National Institutes of Environmental Health Sciences [NIEHS]
National Toxicology Program [NTP]
Cell-based models are critical for drug discovery. Determining the natural cytotoxic effects resulting from test compounds is an essential research activity. A CellTox Green Cytotoxicity Assay to monitor cytotoxicity in real time of continues cell culture during 40 hours of the compound treatment was used to screen Tox21 10K library compounds in HepG2 cells. CellTox Green Cytotoxicity Assay is a nonlytic, homogeneous, biofluorescent method to measure cytotoxicity in cell culture after experimental manipulation. The assay system uses a proprietary asymmetric cyanine dye that is excluded from viable cells but preferentially stains the dead cell's DNA. […] Viable cells produce no appreciable increases in fluorescence. Therefore, the fluorescence signal produced by the binding interaction with dead cell DNA is proportional to cytotoxicity.
The mixture of HepG2 cell suspension and reagents were dispensed at 600cells/6 ul/well in 1536-well tissue culture treated black solid bottom plates using a Multidrop dispenser. After the assay plates were incubated at a 37 C/5% CO2 incubator for 5 hours, 23 nL of compounds dissolved in DMSO, positive and negative controls was transferred to the assay plate by a pintool work station. The plates were incubated at 37 C for 40 hours. The fluorescence intensity were measured at 0h, 8h, 16h, 24h, 32h and 40h time points using ViewLux plate reader during compound treatment.
% is scaled to controls: 0 for no effect and ±100 for the full control effect; potency is read from the fitted curve at half-maximal effect.

| Structure (SMILES) | cytotoxicity increase | Potency |
| --- | --- | --- |
| Oc1ccc2c(c1)OCO2 | -1.62% (inactive) | – |
| N#Cc1c(F)cccc1F | -0.645% (inactive) | – |
| O=[N+]([O-])c1cccc(Cl)c1Cl | -1.12% (inactive) | – |
| CCOc1ccc(NC(=O)CC(C)=O)cc1 | -11.7% (inactive) | – |
| COCCO | -7.54% (inactive) | – |
| CC[C@]12CCCN3CCc4c(n(c5ccccc45)C(=O)C1)[C@@H]32 | – | 6.74 µM (active) |
| O=C(C(=O)c1ccc(Br)cc1)c1ccc(Br)cc1 | -9.52% [at 15.8 µM] (inactive) | – |
| COCCCCCCCCOCCC[Si](C)(O[Si](C)(C)C)O[Si](C)(C)C | – | 21.9 µM (active) |
| CCN(CC)C(C)CN1c2ccccc2Sc2ccccc21 (stereo not given) | 4.16% [at 35.3 µM] (inactive) | – |
| O=C(O)Cc1sc(-c2ccccc2)nc1-c1ccc(Cl)cc1 | 0.779% [at 35.3 µM] (inactive) | – |
| C=CC(C)(CCC=C(C)C)OC(=O)c1ccccc1 (stereo not given) | -5.43% (inactive) | – |
| CCCCOC(=O)c1ccccc1C(=O)OCC(CC)CCCC (stereo not given) | -0.664% (inactive) | – |
| CCc1nn(C2CCCCC2)c2cc(C3(C#N)CCC(C(=O)O)CC3)ccc12 (stereo not given) | 4.08% (inactive) | – |
| CCCC(=O)OCC | -19.3% (inactive) | – |
| S=C(S)NCCNC(=S)S | -22.9% (inactive) | – |
| O=C(O)Cn1c(C(=O)Nc2nc(-c3ccccc3Cl)cs2)cc2ccccc21 | 8.76% [at 35.3 µM] (inactive) | – |
| CC(C(=O)O)c1ccc(C(=O)c2ccccc2)s1 (stereo not given) | 17.6% [at 35.3 µM] (inactive) | – |
| CCCCCCCCCCCCCCCC(=O)OC/C=C(C)/C=C/C=C(C)/C=C/C1=C(C)CCCC1(C)C | -5.87% (inactive) | – |
| CC(=O)/C=C/C1C(C)=CCCC1(C)C (stereo not given) | -6.01% (inactive) | – |
| CCCCCCCCCC(=O)OCC | -8.62% (inactive) | – |

| Structure (SMILES) | cytotoxicity increase | Potency |
| --- | --- | --- |
| CC(=O)OC/C=C/c1ccccc1 | -8.4% (inactive) | – |
| C=Cc1c(C)c2cc3[nH]c(cc4nc(cc5nc(cc1[nH]2)C(C)=C5CCC(=O)O)C(CCC(=O)O)=C4C)c(C)c3C=C | -21.8% [at 35.3 µM] (inactive) | – |
| COc1ccc([C@@H]2Sc3ccccc3N(CCN(C)C)C(=O)[C@@H]2OC(C)=O)cc1 | -3.44% [at 35.3 µM] (inactive) | – |
| CN(c1nccc(=O)[nH]1)C1CCN(c2nc3ccccc3n2Cc2ccc(F)cc2)CC1 | -3.44% [at 35.3 µM] (inactive) | – |
| CCCCCCCCN(C)C | -9.65% (inactive) | – |
| CC(=O)N(O)CCCCCNC(=O)CCC(=O)N(O)CCCCCNC(=O)CCC(=O)N(O)CCCCCN | -2.96% [at 35.3 µM] (inactive) | – |
| CN1CCC(OC(c2ccccc2)c2ccccc2)CC1 | -5.86% [at 35.3 µM] (inactive) | – |
| CC1=CCC(C(C)C)C=C1 (stereo not given) | -6.5% (inactive) | – |
| C=C(C)C(=O)OCCN(C)C | -5.61% (inactive) | – |
| CC(C)c1ccc2c(C(C)C)cc(C(C)C)c(S(=O)(=O)O)c2c1 | -10% (inactive) | – |
| CCOC(=S)SSC(=S)OCC | 1.52% (inactive) | – |
| O=C(/C=C/c1ccc(O)c(O)c1)O[C@@H]1C[C@](O)(C(=O)O)C[C@@H](O)[C@H]1O | -18.3% (inactive) | – |
| CC(C)c1ccccc1C(C)C | 4.1% (inactive) | – |
| Cc1ccc(C(N)=O)cc1N | -5.96% (inactive) | – |
| CCCOc1ccc2nc(NC(=O)OC)[nH]c2c1 | 3.64% [at 35.3 µM] (inactive) | – |
| O=S(=O)(O)c1ccc(O)c2ncccc12 | -11% (inactive) | – |
| Cc1cc(C)c(S(=O)(=O)O)cc1N=Nc1cc(S(=O)(=O)O)c2ccccc2c1O | -54.7% (inactive) | – |
| Cc1ccccc1N=Nc1ccc(N=Nc2c(O)ccc3ccccc23)c(C)c1 | -15.5% [at 35.3 µM] (inactive) | – |
| C1=Cc2ccccc2C1 | -2.61% (inactive) | – |
| COc1ccc2[nH]c(S(=O)Cc3ncc(C)c(OC)c3C)nc2n1 (stereo not given) | -10.3% [at 35.3 µM] (inactive) | – |
